Assay results from publication PMC4336329 (PLoS ONE, 2015).
Screen size: about 310,000 compounds; about 2,200 (0.71%) showed an effect of 50% or more. The effect is printed as a negative number. The sample holds strong results, similar compounds and a random draw of the others, so the mix is not that of the screen.

target: human ether-à-go-go-related gene (hERG) potassium channel (human, UniProt Q12809); assay: primary screen, population patch clamp on CHO cells stably expressing hERG; higher = less effect of the substance
Sequence (Q12809 whole entry, looked up): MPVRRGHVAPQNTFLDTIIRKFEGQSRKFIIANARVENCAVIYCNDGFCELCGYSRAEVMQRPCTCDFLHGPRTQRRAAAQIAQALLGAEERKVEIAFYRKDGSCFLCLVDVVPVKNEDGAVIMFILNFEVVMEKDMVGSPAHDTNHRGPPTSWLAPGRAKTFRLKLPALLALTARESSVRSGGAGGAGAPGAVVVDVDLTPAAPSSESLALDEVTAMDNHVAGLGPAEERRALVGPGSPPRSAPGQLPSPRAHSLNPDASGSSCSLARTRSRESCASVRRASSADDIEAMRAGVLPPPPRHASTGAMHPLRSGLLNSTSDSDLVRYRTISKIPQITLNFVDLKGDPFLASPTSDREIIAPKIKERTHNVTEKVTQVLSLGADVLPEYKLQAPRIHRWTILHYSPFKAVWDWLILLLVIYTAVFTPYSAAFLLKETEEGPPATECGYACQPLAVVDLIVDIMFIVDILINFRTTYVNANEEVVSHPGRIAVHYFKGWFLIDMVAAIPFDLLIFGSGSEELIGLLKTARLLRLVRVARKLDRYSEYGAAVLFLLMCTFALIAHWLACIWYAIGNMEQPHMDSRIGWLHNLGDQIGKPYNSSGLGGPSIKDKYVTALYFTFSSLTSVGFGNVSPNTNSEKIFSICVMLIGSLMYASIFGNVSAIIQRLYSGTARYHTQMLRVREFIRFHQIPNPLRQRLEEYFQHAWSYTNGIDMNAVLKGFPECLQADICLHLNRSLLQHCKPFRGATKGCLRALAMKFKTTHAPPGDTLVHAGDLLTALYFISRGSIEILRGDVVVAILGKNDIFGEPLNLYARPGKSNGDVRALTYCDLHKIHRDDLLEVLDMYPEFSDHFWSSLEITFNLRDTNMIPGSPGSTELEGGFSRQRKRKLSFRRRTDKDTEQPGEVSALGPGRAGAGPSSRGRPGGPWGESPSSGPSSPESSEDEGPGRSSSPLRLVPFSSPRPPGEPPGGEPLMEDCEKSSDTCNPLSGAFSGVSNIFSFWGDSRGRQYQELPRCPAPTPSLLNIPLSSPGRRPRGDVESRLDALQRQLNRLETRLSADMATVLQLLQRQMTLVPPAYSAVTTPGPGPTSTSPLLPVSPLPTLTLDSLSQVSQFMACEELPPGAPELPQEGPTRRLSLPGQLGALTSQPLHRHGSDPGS

In order of rising “hERG current change (%, negative = inhibition) at 1uM” value:
1. O=C(O)C(=O)O.O=[N+]([O-])c1ccc(S(=O)(=O)N2CCN(C3CCN(Cc4ccccc4)CC3)CC2)cc1  -78.1%
2. Cl.O.O=C(c1ccc(F)cc1)C1CCN(CCn2c(=S)[nH]c3ccccc3c2=O)CC1  -77.7%
3. O=S(=O)(c1ccc(Cl)cc1)N1CCC(O)(CN2CCN(Cc3ccccc3)CC2)CC1  -75.6%
4. Cc1ccc(S(=O)(=O)N2CCN(C3CCN(Cc4ccccc4)CC3)CC2)cc1.O=C(O)C(=O)O  -75.3%
5. O=S(=O)(c1ccccc1)N1CCN(C2CCN(Cc3ccccc3)CC2)CC1  -64.1%
6. CC1(C)C(=O)N(CCN2CCC(C(=O)c3ccc(F)cc3)CC2)c2ccccc21.Cl  -60.8%
7. CC(=O)N1CCN(CC(=O)Nc2ccc([N+](=O)[O-])cc2Br)CC1  -60.4%
8. O=S(=O)(c1ccc(Cl)cc1)N1CCN(C2CCN(Cc3ccccc3)CC2)CC1  -59%
9. C/C(=N/NC(=O)c1ccc(Br)o1)c1cccc(NC(=O)c2ccc(C)o2)c1  -58%
10. CN1CCN(CC(=O)Nc2ccc([N+](=O)[O-])cc2Br)CC1  -55.8%
11. O=c1c2ccccc2[nH]c(=S)n1CCCN1CCC(Cc2ccccc2)CC1  -52%
12. CC(CC(=O)N1CCN(S(=O)(=O)c2ccc([N+](=O)[O-])cc2)CC1)c1ccccc1 (stereo not shown)  -50.3%
13. O=C(Cc1ccccc1)N1CCN(S(=O)(=O)c2ccc([N+](=O)[O-])cc2)CC1  -24.6%
14. O=[N+]([O-])c1ccccc1S(=O)(=O)N1CCN(C2CCN(Cc3ccccc3)CC2)CC1  -18.2%
15. COc1ccc(S(=O)(=O)N2CCN(C3CCN(Cc4ccccc4)CC3)CC2)cc1  -15.6%
16. COc1ccc(S(=O)(=O)N2CCC(N3CCN(Cc4ccccc4)CC3)CC2)cc1.O=C(O)C(=O)O  -14.4%
17. CC1CCN(CCCn2c(=S)[nH]c3ccccc3c2=O)CC1  -13.5%
18. O=C(CN1CCOCC1)Nc1ccc([N+](=O)[O-])cc1Br  -11.7%
19. O=C(CN1CCC(C(=O)c2ccc(F)cc2)CC1)Nc1ccccc1  -10.5%
20. O=C(O)C(O)C(O)C(=O)O.O=C(c1ccc(F)cc1)C1CCN(CCn2c(=O)[nH]c3ccccc3c2=O)CC1  -9.52%
21. CN1CCN(CC2(O)CCN(S(=O)(=O)c3ccc(Cl)cc3)CC2)CC1  -9.27%
22. C/C(=N/NC(=O)c1ccco1)c1cccc(NC(=O)c2ccc(C)o2)c1  -8.71%
23. O=C(CN(C(=O)CNC(=O)c1cccs1)c1ccc2c(c1)OCCO2)NC1CCCC1  -3.99%
24. CC(=O)NC(c1ccco1)c1ccc2cccnc2c1O (stereo not shown)  -3.48%
25. O=S(=O)(c1ccccc1)N1CCN(Cc2ccc(Cl)cc2)CC1  -2.04%
26. Cc1[nH]c2ccc(C(=O)N3CCN(Cc4ccccc4)CC3)cc2c1C  0.829%
27. CC(=O)N1CCN(CC(=O)Nc2cc([N+](=O)[O-])ccc2Cl)CC1  1.54%
28. O=S(=O)(c1ccc(Cl)cc1)N1CCN(C2CCCCCC2)CC1  1.61%
29. CC1CCN(CCn2c(=S)[nH]c3ccccc3c2=O)CC1  1.9%
30. C/C(=N\NC(=O)c1cccc(Br)c1)c1cccc(NC(=O)c2ccc(C)o2)c1  2.01%
31. O=C(CN1CCC(C(=O)c2ccc(F)cc2)CC1)NCc1ccccc1F  2.84%
32. Cc1ccc(C2=N/C(=C\c3cccnc3)C(=O)O2)cc1  3.52%
33. O=C(c1cccc(C(F)(F)F)c1)N1CCN(S(=O)(=O)c2ccc(Cl)s2)CC1  3.68%
34. CCC1CCCCN1C(=O)c1sc2nc(C)nc(N(CC)CC)c2c1C (stereo not shown)  5.72%
35. O=C(CSc1cccc[n+]1[O-])C12CC3CC(CC(C3)C1)C2  6.16%
36. NS(=O)(=O)c1cccc(NC(=O)CCCC2CCCCC2)c1  7.26%
37. O=C(CN1CCN(c2ccccc2O)CC1)Nc1ccc([N+](=O)[O-])cc1Br  7.54%
38. CS(=O)(=O)N1CCN(C2CCN(Cc3ccccc3)CC2)CC1  7.88%
39. CC(C)CC(=O)N1CCN(S(=O)(=O)c2ccccc2)CC1  8.07%
40. CC1(c2nnc(-c3cccc(Cl)c3)o2)CC(c2ccccc2F)=NO1 (stereo not shown)  8.2%
41. CC(C)CC1NC(=O)N(CC(=O)NC2CCCc3ccccc32)C1=O (stereo not shown)  9.38%
42. Cc1ccc(-c2cc3ccccc3nc2N2CCOCC2)cc1  9.78%
43. COc1cccc(NC(=S)NNC(=O)Cn2nc(C(F)(F)F)cc2C)c1  9.84%
44. Cc1ccc(S(=O)(=O)N2CCN(Cc3ccccc3)CC2)cc1  10%
45. O=C(CN1CCCCCC1)Nc1ccc([N+](=O)[O-])cc1Br  10.1%
46. COc1ccccc1C1/C(=C(/O)c2ccccc2)C(=O)C(=O)N1CC(C)C (stereo not shown)  10.7%
47. O=C(O)c1ccc2c(c1)C(=O)N(c1cc([N+](=O)[O-])ccn1)C2=O  10.8%
48. Cc1ccc(C2CCN(C(=O)Nc3ccccc3)C2)cc1 (stereo not shown)  11.5%
49. Cc1cc(CSc2ccccc2C(=O)O)on1  11.6%
50. c1ccc(OCc2nn3c(-c4ccccn4)nnc3s2)cc1  12.2%
51. COc1ccc(COC(=O)C2=C(C)NC(=O)NC2c2ccc(OC)c(OC)c2)cc1 (stereo not shown)  12.4%
52. Cc1nc2c(-c3ccccc3)c[nH]n2c(=O)c1Cc1ccccc1  13.3%
53. O=C1CN(c2ccccc2)C(=S)N1C(=O)c1ccccc1  13.5%
54. Cc1cccc(-c2c3c(=O)n(C)c(=O)n(C)c3cn2-c2ccc(O)cc2)c1  13.8%
55. O=C(CC1C(=O)NCCN1Cc1ccc(Cl)c(F)c1)NC1CCC1 (stereo not shown)  14%
56. O=c1c2ccccc2[nH]c(=S)n1CCCN1CCN(c2ccccc2)CC1  14%
57. O=C(O)C1C2C=CC(C2)C1C(=O)NCc1ccoc1 (stereo not shown)  14.3%
58. Cc1cc(NC(=O)CCC(=O)N(Cc2cccnc2)C(C(=O)NC(C)(C)C)c2ccccc2Cl)no1 (stereo not shown)  14.7%
59. O=S(=O)(c1ccccc1)N1CCC(O)(CN2CCN(c3ccccc3)CC2)CC1  14.8%
60. O=C(O)C(=O)O.O=[N+]([O-])c1ccc(S(=O)(=O)N2CCN(Cc3ccco3)CC2)cc1  18.9%
61. Cc1ccc(OC(F)F)c(NC(=O)Nc2ccc3c(c2)OCO3)c1  19.9%
